# Source: PubChem BioAssay
# Molecular target: Streptavidin (Streptomyces avidinii) (UniProt P22629)
# Experiment: streptavidin binders on small-molecule microarray, primary screen, artefact control for SMM compound annotation, biophysical, 635/667 nm fluorescence (AID 1147);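 note: signal reflects streptavidin binding to arrayed compounds as a control protein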
# Conditions: streptavidin binding, higher = more signal
# Chain of Streptavidin (Streptomyces avidinii) (P22629 whole entry, looked up): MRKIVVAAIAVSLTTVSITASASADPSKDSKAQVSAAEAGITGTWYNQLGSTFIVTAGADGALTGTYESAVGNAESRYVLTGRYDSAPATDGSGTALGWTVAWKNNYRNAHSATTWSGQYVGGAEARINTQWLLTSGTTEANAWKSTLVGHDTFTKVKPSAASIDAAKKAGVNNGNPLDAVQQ
row,Compound,composite z-score
1,C=C(/C(=C/C[C@@H](OC(C)=O)c1ccc(OCCO)cc1)c1cnc2ccccc2c1)C(C)C,0.376
2,O=C1OCC=C[C@H]2OC34C=CCN(CCN5CCOCC5)C(=O)[C@H]3N(CCCO)C(=O)[C@@H]4[C@@H]12 (stereo not given in full),0.212
3,C=CC[C@]1(C(=O)NCCCOC)N=C(c2ccc(OCCCO)cc2)O[C@H]1c1ccccc1N=[N+]=[N-],1.39
4,COCC(=C=CC[C@H](O)c1ccccc1OCCO)C[C@H](O)c1cc(Cl)cc(Cl)c1O,0.423
5,COC(=O)c1c(CC[C@@H](CO)NC(=O)N2CCC[C@H]2Cn2cc(-c3ccccn3)nn2)oc(C(C)=O)c1C(=O)OC,-0.281
6,C=CCN(Cc1ccccc1)C(=O)C(c1cccs1)N(CCOCCO)C(=O)/C=C\C(=O)O (stereo not given),-1.28
7,CCN(CC)c1ccc(N2CC=CC34O[C@@H]5/C=C\CCCOC(=O)C5[C@H]3C(=O)N(CCO)[C@@H]4C2=O)cc1 (stereo not given in full),-0.79
8,C=CC[C@@]1(C(N)=O)N=C(c2ccc(OCCCO)cc2)O[C@@H]1c1ccccc1CN=[N+]=[N-],0.456
9,O=C1c2ccccc2[C@](Cc2ccccc2I)(C(=O)NC2CC2)[C@H](c2ccc(CO)cc2)N1C1CCCCC1,1.05
10,O=C(NCc1ccccc1)[C@@]1(CCS(=O)(=O)c2ccccc2)N=C(c2ccc(OCCCO)cc2)O[C@H]1c1ccccc1,1.8
11,CCCCCN1CC=CC23O[C@@H]4/C=C\CCCOC(=O)C4[C@H]2C(=O)N(CCCO)[C@@H]3C1=O (stereo not given in full),-0.413
12,C=CCNC(=O)[C@@H]1[C@H]2C(=O)O[C@H](c3ccccc3)[C@H](c3ccccc3)N2[C@H](c2ccccc2OCCO)[C@@]12C(=O)N(C(=O)OCCOC)c1ccc(C#CCNC(N)=O)cc12,0.225
13,COCCOC(=O)N1C(=O)[C@@]2(c3cc(C#CCCO)ccc31)[C@H](C(=O)N1CCN(c3ncccn3)CC1)[C@H]1C(=O)O[C@H](c3ccccc3)[C@H](c3ccccc3)N1[C@@H]2c1ccccc1OCCO,1.08
14,COc1ccc(CCN2C(=O)[C@@]3(c4ccc([N+](=O)[O-])cc4)CC(=O)N(C4CCCCC4)[C@@H]3c3ccc(CO)cc32)cc1,-0.298
15,CCOC(=O)C[C@H]1[C@H](OC(=O)c2ccc(C(=O)c3ccccc3)cc2)[C@@H](NC(=O)c2ccc(-c3ccccc3)cc2)c2cc(OCCCO)ccc2N1C(=O)c1ccccc1,1.11
16,COC(=O)C(CC#Cc1ccc2c(c1)[C@]1(C(=O)N2)[C@H](c2ccc(O)cc2)N2[C@H](c3ccccc3)[C@H](c3ccccc3)OC(=O)[C@H]2[C@@H]1C(=O)Nc1nc2ccccc2s1)C(=O)OC,0.458
17,O=C1[C@H]2C=C(Br)[C@H](C[C@@H]2OCCCCO)[C@@]12CO2,0.0247
18,Cc1ccc(C(C)CC(O)C2C=CC3C(=O)N(c4ccccc4)C(=O)C3N2Nc2ccc([N+](=O)[O-])cc2)o1 (stereo not given),1.71
19,COCCOC(=O)N1C(=O)[C@@]2(c3cc(C#CCCO)ccc31)[C@H](C(=O)Nc1nc3ccccc3s1)[C@H]1C(=O)O[C@H](c3ccccc3)[C@H](c3ccccc3)N1[C@@H]2c1ccc(OCCO)cc1,1.06
20,CCCCC(O)C1C=CC2C(=O)N(c3ccccc3)C(=O)C2N1Nc1ccccc1F (stereo not given),2.09
21,[N-]=[N+]=Nc1ccccc1C[C@]1(C(=O)NCC(O)CO)N=C(c2ccc(OCCCO)cc2)O[C@H]1c1ccccc1N=[N+]=[N-] (stereo not given in full),0.0136
22,C=C(CCCC)/C(=C/C[C@@H](OC(C)=O)c1ccccc1OCCO)c1cnc2ccccc2c1,-0.0227
23,OC([C@@H]1CC(c2ccccc2)=NO1)[C@H]1CC(c2ccccc2)=NO1 (stereo not given in full),0.133
24,[N-]=[N+]=NCc1ccccc1[C@H]1OC(c2ccc(OCCCO)cc2)=N[C@@]1(Cc1ccccc1)C(=O)NCc1ccccc1,1.15
25,O=C(NCc1ccccc1)[C@@H]1c2ccccc2C(=O)N(CC23CC4CC(CC(C4)C2)C3)[C@H]1c1ccc(CO)cc1,0.467

# Test system: not listed separately
# Experiment: small-molecule binders of probe aInhba, primary screen, biochemical, small-molecule microarray, 635/667 nm fluorescence (AID 1148);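 note: score merges 667nm spot fluorescence with signal-to-noise for antibody binding to printed compounds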
# Conditions: higher = more signal
row,Compound,composite z-score
1,O=C1C2C=CC(C(O)C3CCCCC3)N(Nc3ccc([N+](=O)[O-])cc3)C2C(=O)N1c1ccccc1 (stereo not given),-0.213
2,C=CCNC(=O)[C@H]1[C@@H]2C(=O)O[C@@H](c3ccccc3)[C@@H](c3ccccc3)N2[C@@H](c2ccc(OCCO)cc2)[C@]12C(=O)N(C(=O)OCCOC)c1ccccc12,0.0925
3,O=C1C2C=CC(C(O)c3c(F)cccc3Cl)N(Nc3ccccc3)C2C(=O)N1c1ccccc1 (stereo not given),0.153
4,CC(C)c1ccc(NN2C(C(O)c3cc(C(F)(F)F)cc(C(F)(F)F)c3)C=CC3C(=O)N(c4ccccc4)C(=O)C32)cc1 (stereo not given),0.0001
5,[N-]=[N+]=NCc1ccccc1C[C@]1(C(=O)O)N=C(c2ccc(OCCCO)cc2)O[C@H]1c1ccccc1N=[N+]=[N-],0.199
6,O=C1O[C@H](c2ccccc2)[C@H](c2ccccc2)N2[C@H]1[C@@H](C(=O)NC[C@H](O)c1ccccc1)[C@]1(C(=O)Nc3ccccc31)[C@H]2c1ccc(OCCO)cc1,-0.0044
7,COC(=O)[C@@]1(Cc2ccc(F)cc2)[C@H]2c3cc(C(=O)N4CCCC4)n(Cc4ccc(C)o4)c3C[C@H]2CN1C(=O)c1ccccc1,0.0108
8,COc1ccc([Si](C)(C)[C@H]2[C@H](CCn3cc([C@H](O)c4ccccc4)nn3)O[C@@]3(C(=O)N(Cc4cccc(N5CCOC5=O)c4)c4ccccc43)[C@@H]2C)cc1,-0.362
9,COc1ccc(CCNC(=O)[C@@]2(C)c3ccccc3C(=O)N(Cc3cc(F)cc(C(F)(F)F)c3)[C@H]2c2ccc(CO)cc2)cc1,-0.0791
10,O=C1O[C@@H](c2ccccc2)[C@@H](c2ccccc2)N2[C@@H](c3ccc(OCCO)cc3)[C@]3(C(=O)Nc4ccccc43)[C@@H](C(=O)NC[C@H](O)c3ccccc3)[C@H]12,0.0561
11,C=C(/C(=C/C[C@@H](OC(C)=O)c1ccc(OCCO)cc1)c1cnc2ccccc2c1)C(C)C,-0.084
12,O=C1OCC=C[C@H]2OC34C=CCN(CCN5CCOCC5)C(=O)[C@H]3N(CCCO)C(=O)[C@@H]4[C@@H]12 (stereo not given in full),-0.128
13,C=CC[C@]1(C(=O)NCCCOC)N=C(c2ccc(OCCCO)cc2)O[C@H]1c1ccccc1N=[N+]=[N-],0.611
14,COCC(=C=CC[C@H](O)c1ccccc1OCCO)C[C@H](O)c1cc(Cl)cc(Cl)c1O,-0.0877
15,COC(=O)c1c(CC[C@@H](CO)NC(=O)N2CCC[C@H]2Cn2cc(-c3ccccn3)nn2)oc(C(C)=O)c1C(=O)OC,-0.0178
16,C=CCN(Cc1ccccc1)C(=O)C(c1cccs1)N(CCOCCO)C(=O)/C=C\C(=O)O (stereo not given),-0.34
17,CCN(CC)c1ccc(N2CC=CC34O[C@@H]5/C=C\CCCOC(=O)C5[C@H]3C(=O)N(CCO)[C@@H]4C2=O)cc1 (stereo not given in full),-0.219
18,C=CC[C@@]1(C(N)=O)N=C(c2ccc(OCCCO)cc2)O[C@@H]1c1ccccc1CN=[N+]=[N-],0.233

row,Compound,composite z-score
1,O=C1c2ccccc2[C@](Cc2ccccc2I)(C(=O)NC2CC2)[C@H](c2ccc(CO)cc2)N1C1CCCCC1,0.306
2,O=C(NCc1ccccc1)[C@@]1(CCS(=O)(=O)c2ccccc2)N=C(c2ccc(OCCCO)cc2)O[C@H]1c1ccccc1,0.212
3,CCCCCN1CC=CC23O[C@@H]4/C=C\CCCOC(=O)C4[C@H]2C(=O)N(CCCO)[C@@H]3C1=O (stereo not given in full),-0.233
4,C=CCNC(=O)[C@@H]1[C@H]2C(=O)O[C@H](c3ccccc3)[C@H](c3ccccc3)N2[C@H](c2ccccc2OCCO)[C@@]12C(=O)N(C(=O)OCCOC)c1ccc(C#CCNC(N)=O)cc12,0.115
5,COCCOC(=O)N1C(=O)[C@@]2(c3cc(C#CCCO)ccc31)[C@H](C(=O)N1CCN(c3ncccn3)CC1)[C@H]1C(=O)O[C@H](c3ccccc3)[C@H](c3ccccc3)N1[C@@H]2c1ccccc1OCCO,-0.0983
6,COc1ccc(CCN2C(=O)[C@@]3(c4ccc([N+](=O)[O-])cc4)CC(=O)N(C4CCCCC4)[C@@H]3c3ccc(CO)cc32)cc1,0.158
7,CCOC(=O)C[C@H]1[C@H](OC(=O)c2ccc(C(=O)c3ccccc3)cc2)[C@@H](NC(=O)c2ccc(-c3ccccc3)cc2)c2cc(OCCCO)ccc2N1C(=O)c1ccccc1,-0.128
8,COC(=O)C(CC#Cc1ccc2c(c1)[C@]1(C(=O)N2)[C@H](c2ccc(O)cc2)N2[C@H](c3ccccc3)[C@H](c3ccccc3)OC(=O)[C@H]2[C@@H]1C(=O)Nc1nc2ccccc2s1)C(=O)OC,0.373
9,O=C1[C@H]2C=C(Br)[C@H](C[C@@H]2OCCCCO)[C@@]12CO2,0.104
10,Cc1ccc(C(C)CC(O)C2C=CC3C(=O)N(c4ccccc4)C(=O)C3N2Nc2ccc([N+](=O)[O-])cc2)o1 (stereo not given),-0.0131
11,COCCOC(=O)N1C(=O)[C@@]2(c3cc(C#CCCO)ccc31)[C@H](C(=O)Nc1nc3ccccc3s1)[C@H]1C(=O)O[C@H](c3ccccc3)[C@H](c3ccccc3)N1[C@@H]2c1ccc(OCCO)cc1,0.138
12,CCCCC(O)C1C=CC2C(=O)N(c3ccccc3)C(=O)C2N1Nc1ccccc1F (stereo not given),0.297
13,[N-]=[N+]=Nc1ccccc1C[C@]1(C(=O)NCC(O)CO)N=C(c2ccc(OCCCO)cc2)O[C@H]1c1ccccc1N=[N+]=[N-] (stereo not given in full),0.192
14,C=C(CCCC)/C(=C/C[C@@H](OC(C)=O)c1ccccc1OCCO)c1cnc2ccccc2c1,-0.0736
15,OC([C@@H]1CC(c2ccccc2)=NO1)[C@H]1CC(c2ccccc2)=NO1 (stereo not given in full),0.027
16,[N-]=[N+]=NCc1ccccc1[C@H]1OC(c2ccc(OCCCO)cc2)=N[C@@]1(Cc1ccccc1)C(=O)NCc1ccccc1,-0.466
17,O=C(NCc1ccccc1)[C@@H]1c2ccccc2C(=O)N(CC23CC4CC(CC(C4)C2)C3)[C@H]1c1ccc(CO)cc1,-0.377
